Measured values taken from PubChem BioAssay (NCATS).
Inconclusive results are not listed. Active and inactive are the calls of the source. The call rests on the fitted dose curve; in most records, active means well fitted inhibition curve with a large enough effect; inconclusive means small, poorly fitted or top-dose-only effect; inactive means flat fitted curve, though single readings scatter.

Key:
Experiment in all cases: qHTS profiling for inhibitors of Plasmodium falciparum proliferation (AID 504749); further: nearly all actives have a fitted effect of over 60% in size
Settings in all cases: P. falciparum in erythrocytes, SYBR Green DNA, 72 h; series mostly up to 28.7 µM
AS120 = test system: AS120
Outline: (§1)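 P. falciparum-infected erythrocytes (0.3% parasitemia, 2.5% hematocrit final) were exposed to compounds for 72 h at 37 C in 5% CO2, then lysed with SYBR Green buffer overnight at room temperature; parasite DNA fluorescence was normalized to artemisinin and DMSO controls.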

ATS189 = test system: ATS189
Outline: as §1

CP201 = test system: CP201
Outline: as §1

CP211 = test system: CP211
Outline: as §1

CP215 = test system: CP215
Outline: as §1

CP262 = test system: CP262
Outline: as §1

CP266 = test system: CP266
Outline: as §1

CP268 = test system: CP268
Outline: as §1

CP269 = test system: CP269
Outline: as §1

CP297 = test system: CP297
Outline: as §1

CP305 = test system: CP305
Outline: as §1

CP315 = test system: CP315
Outline: as §1

CP325 = test system: CP325
Outline: as §1

CP329 = test system: CP329
Outline: as §1

CP335 = test system: CP335
Outline: as §1

DIV14 = test system: DIV14
Outline: as §1

DIV17 = test system: DIV17
Outline: as §1

DIV30 = test system: DIV30
Outline: as §1

GB4 = test system: GB4
Outline: as §1

PC26 = test system: PC26
Outline: as §1

Measured: Potency

CC(=O)OC1CC2CCC1(C)C2(C)C (stereo not given)
inactive: all assays above
